# Screens (PubChem)
# Sampled rows, rich in hits. Any-hit rate of the full collection: about 4.2%.
# CCHF vOTU inh = blocks the CCHF virus ovarian tumor domain protease; CCHFV vOTU protease, Pep-AMC fluorescence; inhibition, % at 11.5 µM; actives 0.55% (n = 370,000); also: 0% = vehicle wells with enzyme and 100% = no enzyme wells
# RecA splice inh = Mtb RecA intein splicing inhibition; P9WHJ3; cell-free RecA intein splicing, fluorescence; inhibition, % (concentration not given with the values); actives 0.75% (n = 290,000); AID 2221; in the data active = inhibition above about 30%;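 also: 0% = vehicle wells and 100% = reference inhibitor control wells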
# FBA Mtb inh = Mtb fructose-bisphosphate aldolase inhibition; P9WQA3; purified M. tuberculosis FBA, fluorescence read-out; inhibition, % at 1 µM; actives 2.3% (n = 360,000); AID 588726; in the data active = inhibition above about 27%;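 also: 0% = vehicle and 100% = reference inhibitor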
# Target sequence (P9WQA3 whole entry, looked up): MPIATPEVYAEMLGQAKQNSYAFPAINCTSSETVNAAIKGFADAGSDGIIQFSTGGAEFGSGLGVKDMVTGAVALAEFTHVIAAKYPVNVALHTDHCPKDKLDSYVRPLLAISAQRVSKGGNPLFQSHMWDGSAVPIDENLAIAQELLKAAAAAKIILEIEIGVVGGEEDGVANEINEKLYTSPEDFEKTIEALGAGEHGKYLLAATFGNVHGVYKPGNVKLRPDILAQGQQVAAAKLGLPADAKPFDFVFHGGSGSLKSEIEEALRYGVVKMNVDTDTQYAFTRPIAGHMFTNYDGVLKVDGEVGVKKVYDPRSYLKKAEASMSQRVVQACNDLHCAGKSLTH
# Mtb bLac sens = beta-lactam sensitization of Mtb H37Rv; actives 0.27% (n = 330,000); AID 434955; inhibition, % at 25 µM; M. tuberculosis H37Rv growth with meropenem, percent inhibition; call rule not given here;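 also: growth measured after seven days incubation then overnight dye step; 0% = bacteria only wells and 100% = bacteria with antibiotic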
# GDH-TPI counter-1 = GDH-TPI coupled enzyme inhibition counter-screen. GDH-TPI coupled enzyme counterscreen, NADH absorbance. inhibition, % at 4.8 µM. actives 1.2% (n = 360,000);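 also: 0% = DMSO wells and 100% = wells lacking the enzyme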
# Mtb FBA confirm = confirmation of M. tuberculosis fructose-bisphosphate aldolase inhibitors | shares compounds with FBA Mtb inh | purified M. tuberculosis FBA, fluorescence read-out | inhibition, % at 1 µM | actives 78% (n = 5,600) | AID 651616; in the data active = inhibition above about 27%;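 also: 0% = vehicle wells and 100% = reference inhibitor wells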
# GDH-TPI counter-2 = inhibits GDH-TPI coupling enzymes, flagging Mtb FBA hits; shares compounds with FBA Mtb inh; GDH-TPI coupled enzyme counterscreen, fluorescence; inhibition, % at 1 µM; actives 81% (n = 5,600); in the data active = inhibition above about 10%
# Numbers without * were called inactive; i = inactive; / = no result given; + = active, no number; ! = not confirmed by another sample. Rule as the data show it, unless noted: active = inhibition above about 30%; inactive = the rest.
SMILES,CCHF vOTU inh,RecA splice inh,FBA Mtb inh,Mtb bLac sens,GDH-TPI counter-1,Mtb FBA confirm,GDH-TPI counter-2
C=C(C)COc1ccc2c(CC)cc(=O)oc2c1,-2,1,40*,-3,1,85*,69*
O=C(NNC(=O)C1C2C=CC(C2)C1C(=O)O)c1cc(Cl)ccc1O (stereo unspecified),-57,-2,65*,4,7,59*,55*
CC1=CC=CC2=NC(=O)CC(C)(C(=O)N(CC(=O)NC3CCCC3)c3ccc(F)cc3)N12 (stereo unspecified),-69,0,95*,5,8,+,+
CCc1nnc(NC(=O)CSc2nc(C)c3c(c2C#N)CCCC3)s1,/,-10,56*,-4,8,4,1
Cc1[nH]nc2c1C(c1ccc(N(C)C)cc1)C1=C(CC(C)(C)CC1=O)N2 (stereo unspecified),0,0,-1,0,0,/,/
Cc1nn(C)cc1/C=C/C(=O)c1cccs1,-9,-4,6,37,28,/,/
CCOC(=O)C1=NOC(C(=O)Nc2cc(C)cc(C)c2)(C(=O)C2CC2)C1 (stereo unspecified),-2,/,/,/,/,/,/
CN(C)CCCn1c2c3ccccc3ccc2c2oc(=O)c3ccccc3c21,-15,/,27*,/,6,+,+
CN(c1ccc(NC(=O)CCc2cn(Cc3ccc(Br)cc3)c3ccccc23)cc1)c1ccccn1,-1,/,/,/,/,/,/
Cc1ccc(C)c(N(C(=O)c2snc(C(N)=O)c2N)C(C(=O)NCC2CCCO2)c2cccs2)c1 (stereo unspecified),-24,-13,36*,-7,0,19,7
O=C(N/N=C/c1ccc(Br)s1)c1ccc([N+](=O)[O-])cc1,-11,-1,-3,2,3,/,/
O=C(O)c1[nH]c2ccccc2c1NS(=O)(=O)Cc1ccccc1,-6,0,61*,6,8,+,174*
CC(C)C[C@H]1COc2cc(Br)ccc2S(=O)(=O)N1Cc1cn(Cc2ccc(Br)cc2)nn1,-5,/,/,/,/,/,/
C=CCOc1ccc(/C=C/C(=O)Nc2ccc(C(=O)NC)cc2)cc1,-16,1,45*,5,23,44*,37*
CC(C)CN1C(=O)[C@]2(CC(=O)N(C)C2c2ccccc2)c2cc(-n3cc(CCCC#N)nn3)ccc21 (stereo partly specified),-4,/,/,/,/,/,/
CCOc1ccc(NC(=O)C(=O)NCCCn2ccnc2)cc1,6,0,44*,5,3,197*,164*
O=C(CN1C(=O)c2cccc3cccc(c23)C1=O)N1CCOCC1,-2,1,29*,3,0,46*,39*
CCCOc1ccc(/C=C2\SC(N)=NC2=O)cc1OC,5,-1,-1,20,15,/,/
O=C(CCc1nc2sc3c(c2c(=O)[nH]1)CCCC3)NCCOc1ccccc1,1,-4,-1,-6,4,/,/
COc1ccc(-c2nnc(-c3ccc(N(C)C)cc3)o2)cc1,0,2,18,50,22,/,/
COc1cccc(NC(=O)n2ccc3ccc(-c4ccc5ccn(C(=O)Nc6cccc(OC)c6)c5c4)cc32)c1,3,/,/,/,/,/,/
CCOc1ccc2[nH]c3c(NCCc4ccc(OC)c(OC)c4)ncnc3c2c1,-11,5,32*,7,16,181*,147*
CCOC(=O)Nc1nnc(-c2cccc(OC)c2)s1,-17,-2,98*,-3,10,+,178*
Cn1c(SC2CCCC2)nnc1-c1ccco1,-6,/,/,/,/,/,/
CC1(C)Cc2nc(N3CCOCC3)c(C#N)cc2CO1,-42,-3,49*,1,-3,37*,35*
SMILES,CCHF vOTU inh,RecA splice inh,FBA Mtb inh,Mtb bLac sens,GDH-TPI counter-1,Mtb FBA confirm,GDH-TPI counter-2
COc1c(/C=C2\SC(=Nc3ccccc3Cl)NC2=O)cccc1[N+](=O)[O-],14,12,-2,5,14,/,/
CCN(CC(=O)Nc1c(F)cccc1F)C(=O)Cc1csc(-c2ccc(OC)c(OC)c2)n1,-27,1,44*,-2,-6,68*,56*
COc1cc(OC)cc(-c2c(-c3ccc(F)cc3)c3cc(-c4ccc5[nH]ccc5c4)ccc3n2C)c1,-3,/,49*,-1,25,-4,-5
Cc1ccccc1-c1nnc(-c2cccs2)o1,-3,-3,29*,0,-4,165*,128*
COc1ccc(C2=NN(c3ccccc3)C(c3cn(CCC(=O)O)nc3-c3ccccc3)C2)cc1 (stereo unspecified),-38,-37,108*,-8,9,23,19*
COc1ccccc1CCC(=O)Nc1ccc2c(c1)c(=O)n(C)n2Cc1ccc(F)cc1,-57,/,105*,/,10,94*,77*
OCCCCCNc1ncnc2ccccc12,5,2,-3,-8,-1,/,/
CCn1c(Cc2cccs2)nnc1SCC(=O)c1ccc(Cl)cc1,15,/,/,/,/,/,/
Cc1ccc2c(c1)C(N1CCCC1=O)CC(c1ccco1)N2 (stereo unspecified),-17,-19,31*,-8,21,6,-2
CCC(=O)N[C@H]1C[C@@H]2O[C@@H](CO)CC[C@@H]2O[C@@H]1CCc1ccc(-c2cccc(OC)c2)cc1,7,/,/,/,/,/,/
COC(=O)C1CN(Cc2cn(Cc3ccc(Cl)cc3)nn2)CCS(=O)(=O)N1Cc1ccc(OC)cc1 (stereo unspecified),8,/,/,/,/,/,/
CNc1ncnc2sc(-c3ccccc3)cc12,5,2,46*,4,12,52*,36*
COC(=O)C1CN(Cc2ccc(F)cc2)CCS(=O)(=O)N1Cc1cn(Cc2ccc(C)cc2)nn1 (stereo unspecified),5,/,/,/,/,/,/
CCCC[C@H]1C2CC(OC(=O)Nc3ccccc3C)C(C2)[C@H]2CCCCN21 (stereo partly specified),1,/,/,/,/,/,/
C=C(C)CSc1nc2sc(C)c(C)c2c(=O)n1C,4,/,/,/,/,/,/
COc1ccc(C2CC(c3ccccc3)=NN2C(=O)c2ccc(F)cc2)cc1 (stereo unspecified),-14,-1,1,4,6,/,/
COCCCn1c(CCC(=O)O)ccc1-c1cccs1,-60,-103,34*,-12,3,34*,26*
C=CCn1c(SCC(=O)NC2CCCCC2)nnc1-c1sc(N)nc1C,6,-3,30*,-9,10,114*,96*
CC(C)Cc1[nH]c(=O)c(C#N)c2c1CCC2,-21,-1,52*,-4,29,+,169*
COc1cccc(-n2c(-c3ccco3)nc3nc4ccccc4nc32)c1,6,-7,7,-5,10,/,/
Oc1ccc(C2CNCCc3c2cc(O)c(O)c3Cl)cc1 (stereo unspecified),-4,-7,40*!,0,-1,-2,-7
COc1cc2cc(CN(Cc3nnnn3Cc3ccccc3)CC3CCCO3)c(=O)[nH]c2cc1OC (stereo unspecified),-56,-85,35*,/,0,136*,144*
Cc1ccc(CNC(=O)CC(C)S(=O)(=O)c2ccc3c(c2)NC(=O)CO3)cc1 (stereo unspecified),16,-2,-1,1,-8,/,/
N#Cc1ccc2c(c1)nnn2-c1ccccc1,-5,0,4,-8,-3,/,/
Nc1[nH]c(C(=O)c2ccccc2)c(-c2cc(F)ccc2Br)c1C(=O)NCCc1c[nH]c2ccccc12,11,/,/,/,/,/,/
